Laboratory results reported in ChEMBL document CHEMBL1157539, “Thousands of chemical starting points for antimalarial lead identification” (Nature, 2010).

Tests used:
Assay type in all cases: functional
Plasmodium falciparum [1] = assay: GSK_TCMDC: Inhibition of Plasmodium falciparum 3D7 in whole red blood cells, using parasite LDH activity as an index of growth. Test compounds present at 2uM
Plasmodium falciparum [2] = assay: GSK_TCMDC: Inhibition of Plasmodium falciparum Dd2 in whole red blood cells, using parasite LDH activity as an index of growth. Test compounds present at 2uM
HepG2 = assay: GSK_TCMDC: Percent inhibition of human HepG2 cell line. Test compounds present at 10uM.

Compound	Inhibition (Plasmodium falciparum [1])	Inhibition (Plasmodium falciparum [2])	Inhibition (HepG2)
CCOc1cc(C(=O)Nc2ccc3nc(N(CC)CC)cc(C)c3c2)cc(OCC)c1OCC	98%	9%	16%
N#Cc1cnc(Nc2ccc(Oc3ccccc3)cc2)nc1Nc1cccc(S(N)(=O)=O)c1	96%	86%	74%
Oc1ccccc1N1CCN(c2ccc(-c3nc4ccccc4[nH]3)cn2)CC1	97%	50%	0%
Cc1ccccc1CNC(=O)Nc1cccc(-c2csc(NC(=N)N)n2)c1	99%	14%	2%
O=C(O)C(F)(F)F.c1ccc2[nH]c(-c3ccc(-c4ccc(CNCC5CCCO5)cc4)s3)nc2c1 (stereo not drawn)	100%	87%	27%
CCC(=O)Nc1ccc(C(O)CN2CCC3(C=Cc4ccccc4O3)CC2)cc1 (stereo not drawn)	93%	47%	48%
Cc1nc(-c2ccc(-c3ccc(C(=O)Nc4ccc(-n5ccnc5)c(N5CCN(C)CC5)c4)cc3)c(C)c2)no1	100%	100%	34%
Cc1cc(=NN=Cc2cccc(Cl)c2)c2ccc(F)cc2[nH]1	100%	98%	0%
O=C(O)C(F)(F)F.c1ccc(CN2CCC(NCc3ccccc3-c3cccc(CNC4CCCC4)c3)CC2)cc1	100%	59%	35%
CCCN(C(=O)c1ccccc1C)c1nnc(-c2ccccc2C)s1	90%	65%	16%
CN1CCN(CCCN(Cc2ccc(-c3cccc(CNCc4ccc5c(c4)OCO5)c3)cc2)C(=O)NC2CCCCC2)CC1.O=C(O)C(F)(F)F	95%	92%	31%
C=C[C@H]1CN(CCCCCCC)CC[C@H]1CCNc1ccnc2ccc(OC)cc12	95%	81%	99%
NCc1ccc(CNCc2cccc(-c3ccc(-c4nc5ccccc5[nH]4)cc3)c2)cc1.O=C(O)C(F)(F)F	100%	58%	10%
COc1ccc(C=NN=c2cc(C)[nH]c3c(C)cccc23)c2ccccc12	100%	98%	3%
CC(=O)N(C)c1cccc(C(=O)Nc2cccc(-c3cccc(-c4nc5cc(C(F)(F)F)ccc5[nH]4)c3)c2)c1	97%	41%	49%
Cc1cccc(NC(=O)NC2CCN(CCCCCNC(=O)/C=C/c3ccc(Cl)c(Cl)c3)CC2)c1	100%	21%	34%
Cc1c(-c2cccc(C(C)(C)NC3CCN(Cc4ccccc4)CC3)c2)cnc(N)c1C.Cl	100%	39%	14%
COCCN1CCN(Cc2cccc(-c3ccc(-c4nc5ccccc5[nH]4)cc3)c2)CC1.O=C(O)C(F)(F)F	100%	50%	9%
Cc1ccc(NC(=O)c2ccc(CN3CCCN(CC4CCCCC4)CC3)cc2)cc1F.O=C(O)C(F)(F)F	92%	61%	51%
CC(C)CC(=O)Nc1cc(=O)[nH]c2nc(-c3ccccc3)nn12	89%	85%	0%
Cc1ccc(NC(=O)c2ccc(CN3CCCN(CCC(C)C)CC3)cc2)cc1F.O=C(O)C(F)(F)F	91%	31%	40%

Compound	Inhibition (Plasmodium falciparum [1])	Inhibition (Plasmodium falciparum [2])	Inhibition (HepG2)
CCNc1cc(C(=O)N[C@@H](Cc2ccccc2)[C@H](O)CN[C@H]2CCc3ccccc32)cc(N2CCCC2=O)c1	98%	99%	8%
Cl.O=S(=O)(Nc1cc2c(cc1O)CCN(C1CCC1)CC2)c1ccc(-c2ccc(F)cc2)cc1	100%	99%	16%
CNCCNCc1cccc(-c2cccc(-c3nc4cccc(C)c4[nH]3)c2)c1.O=C(O)C(F)(F)F	98%	9%	6%
CCOC(=O)c1cnc2cc(N3CCCC3)c(Cl)cc2c1OCC	97%	97%	0%
CCCCCCCCc1c(C)[nH]c(C)c(Cl)c1=O	96%	95%	0%
N#Cc1ccc(N2CCN(Cc3cccc(-c4ccc(-c5nc6cc(C(F)(F)F)ccc6[nH]5)s4)c3)CC2)nc1.O=C(O)C(F)(F)F	96%	52%	31%
CCCCN1C(=N)NC(c2ccccc2)(c2ccccc2)C1=O	87%	34%	19%
Cc1c(Cl)cccc1N=C(S)NN=Cc1ccccn1	99%	85%	58%
Cc1cc(-c2cccc(CNC3CCN(C)CC3)c2)ccc1S(=O)(=O)NCc1ccccc1.O=C(O)C(F)(F)F	99%	90%	53%
CN1CCN(c2ncnc3ccc(NC(=O)Nc4ccc(Cl)c(Cl)c4)cc23)CC1	100%	89%	7%
O=C(N[C@H]1CCN(Cc2ccc(OCCCN3CCCCC3)cc2)C1)c1ccc(Oc2ccccc2)cc1	96%	11%	56%
COc1cc(NCCCNCc2cn(S(=O)(=O)c3ccccc3)c3ccccc23)nc2ccccc12	100%	77%	36%
COC(=O)c1cccc(NC(=O)NC2CCN(c3ccnc(Nc4ccc(OC)cc4)n3)C2)c1 (stereo not drawn)	99%	65%	1%
O=C1O[C@H](c2ccccc2)[C@H](c2ccccc2)N(C(=O)OCc2ccccc2)[C@H]1Cc1ccccc1C1CCCC1	97%	0%	56%
CCOC(=O)c1ccc(-c2cnoc2-c2cc(CC)c(OC)cc2O)o1	100%	97%	12%
CCNc1cc(C(=O)N[C@@H](Cc2ccccc2)[C@H](O)CNCc2cccc(OC)c2)c(OC)c(N2CCCCS2(=O)=O)c1	97%	96%	11%
COc1cc(NC2CCCC(NCc3cn(S(=O)(=O)c4ccccc4)c4ccccc34)C2)nc2ccccc12 (stereo not drawn)	100%	61%	4%
CCCCCN1CCCC(CNS(=O)(=O)c2cccc(C(=O)Nc3ccc(C(F)(F)F)cc3)c2)C1.O=C(O)C(F)(F)F (stereo not drawn)	96%	2%	27%
Cc1cc(N[C@@H](CC(C)C)C(=O)NCCc2ccccc2)nc(NCCc2cccs2)n1.O=C(O)C(F)(F)F	89%	16%	0%
CS(=O)(=O)CCNCc1ccc(-c2ccc3c(Nc4ccc(Oc5ccccn5)cc4)ccnc3c2)o1	100%	99%	0%
CC(C)(C)c1ccc(NC(=O)c2ccc(CN3CCCN(Cc4cccc(O)c4)CC3)cc2)cc1.O=C(O)C(F)(F)F	100%	62%	54%

Compound	Inhibition (Plasmodium falciparum [1])	Inhibition (Plasmodium falciparum [2])	Inhibition (HepG2)
CN1C(C)(C)CC(NC(=O)c2ccc(-c3nc4cc(Cl)ccc4[nH]3)cc2)CC1(C)C	99%	36%	23%
CN(C)Cc1cc2c(O)c(Cc3ccccc3)ccc2o1	85%	69%	3%
Cl.Oc1ccc2[nH]c(-c3cccs3)nc2c1CN1CCC(N2CCCC2)CC1	100%	13%	6%
Cc1cccc2nc(-c3ccc(-c4ccc(CN5CCN(CCC#N)CC5)cc4)cc3)[nH]c12.O=C(O)C(F)(F)F	91%	27%	48%
CN(C)Cc1c(O)ccc2[nH]c(-c3cccc(F)c3)nc12	99%	71%	9%
CCOc1c(CNCCCNc2cc(O)c3ccccc3n2)cc(I)cc1OC	91%	6%	0%
COc1ccc2nc3cc(Cl)ccc3c(NCCc3ccccc3)c2c1.Cl	94%	82%	0%
CN(CCCN(C)c1cc(NC(=O)c2ccc(F)cc2)ccn1)Cc1cccc(F)c1.O=C(O)C(F)(F)F	83%	60%	0%
CC(=O)Nc1cccc(CN(Cc2ccc(-c3ccc(CNCc4cccnc4)cn3)cc2)C(=O)Cc2cccnc2)c1.O=C(O)C(F)(F)F	97%	65%	0%
CCc1ccc(CN2CCC(CNC(=O)c3cc(-c4cccc(C(F)(F)F)c4)cs3)C2)cc1.O=C(O)C(F)(F)F (stereo not drawn)	97%	48%	45%
O=C(Nc1ccc(Cl)c(C(F)(F)F)c1)c1ccc(Cl)c([N+](=O)[O-])c1	87%	18%	20%
COc1c(C2CCN(CCCCNC(=O)c3ccc(-c4ccc(Cl)cc4)cc3)CC2)ccc2c1C(C)(C)CCC2(C)C	95%	42%	94%
Cl.Nc1cccc(C=CC(=O)N=c2cc[nH]c3ccccc23)c1	98%	60%	7%
CN(C)Cc1cccc(-c2cc3c(-c4cnn(C)c4)c(Cl)cnc3[nH]2)c1	96%	21%	75%
Cc1cc(C)cc(OCC(O)CN(Cc2cc(Cl)cc(Cl)c2)C(=O)Nc2ccccc2Cl)c1 (stereo not drawn)	93%	37%	0%
CC(=O)N[C@H](C(=O)Nc1cccc(-c2ccc(-c3nc4cccc(C)c4[nH]3)s2)c1)C(C)C	93%	29%	33%
O=C(/C=C/c1ccc(Cl)c(Cl)c1)NCCCCCN1CCC(NC(=O)Nc2ccc(C(F)(F)F)cc2)C1 (stereo not drawn)	100%	6%	11%
O=C(NCc1ccc(Cl)cc1)c1ccc(C(=O)NCC2CCCN2CC2CCCCC2)cc1.O=C(O)C(F)(F)F (stereo not drawn)	97%	10%	21%
Brc1cc(Br)c2c(c1)C(NCCCNC1CCNc3c(Br)cc(Br)cc31)CCN2 (stereo not drawn)	98%	25%	18%
